DT40 TDP1 CPT: growth inhibition of DT40 Tdp1-/-;hTDP1 cells with camptothecin (screen for TDP1 inhibitors) | chicken DT40 Tdp1-/-;hTDP1 cells + 20 nM CPT, ATP luminescence, 48 h | AID 686979 | Potency, µM (top dose mostly 46.2 µM), without a hit: at the highest dose activity change, negative = growth inhibition, hits mostly inhibitors | actives 12% (n = 420,000); further: on the % scale 0 is the no-effect control and ±100 the full control effect; nearly all actives have a fitted effect of over 55% in size
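Cell growth measured by CellTiter-Glo luminescence after a minimum 48 h, 37 C compound exposure with 20 nM CPT in Tdp1-knockout DT40 cells stably expressing hTDP1, seeded 400/well; qHTS titration format.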
HT1080 IDH1KD tx: toxicity to HT-1080 IDH1 knockdown cells (counter line). actives 2% (n = 360,000). Potency, µM (series often up to 46.1 µM), for the others: at the top dose activity, negative = toxicity, usual class: cytotoxic. HT-1080 IDH1 knockdown viability, ATP luminescence, 48 h. AID 686971;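 further: 0% = DMSO wells and -100% = cell-free medium wells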
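Cytotoxicity counter-line: IDH1KD HT-1080, 48 h, CellTiter-Glo. Curves classed by r2, magnitude and activity.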
DT40 TDP1 no CPT: qHTS for Inhibitors of human tyrosyl-DNA phosphodiesterase 1 (TDP1): qHTS in cells in absence of CPT; actives 15% (n = 420,000); Potency, µM (series often up to 46.2 µM), for the others: top-dose activity change, negative = growth inhibition, usual class: inhibitors; DT40 Tdp1-/- hTDP1 cells, no CPT, ATP luminescence, 48 h; AID 686978, 2013; further: on the % scale 0 is the no-effect control and ±100 the full control effect; nearly all actives have a fitted effect of over 55% in size
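Camptothecin absent (DMSO only). Human TDP1-complemented DT40 knockout cells, 400 cells/well, 37 °C for minimum 48 hr; ATP measured via CellTiter-Glo, 30 min dark incubation, luminescence.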
HepG2 tox: kills HepG2 cells in TGF-b inhibitor counter-screen | actives 0.76% (n = 410,000) | Potency, µM (doses to about 46.1 µM), inactives show at the top dose activity change, negative = cytotoxicity, usual class: cytotoxic | HepG2 CAGA-GFP viability, ATP luminescence, 18 h
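HepG2 CAGA-GFP cells (1000/well, DMEM with 1% FBS) received compound, then TGF-beta at 500 pg/mL final, and were incubated 18 hours at 37 degrees C. Viability was read by CellTiter-Glo luminescence. Media-only wells were set as complete cell-killing and DMSO as no toxicity.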
HT1080NT lethal: kills 2HG-producing HT-1080-NT fibrosarcoma cells. Potency, µM (series often up to 46.1 µM), inactives show top-dose activity, negative = less viability, actives largely listed as cytotoxic. HT-1080-NT fibrosarcoma viability, CellTiter-Glo ATP luminescence, 48 h. AID 686970. actives 1.6% (n = 360,000);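 further: NT is the 2HG producing partner of a matched IDH1 knockdown line; 0% = DMSO-treated cells and -100% = media-only wells without cells; nearly all actives have a fitted effect of over 55% in size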
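Luminescent CellTiter-Glo readout after 48 hours of compound exposure at 37 degrees C defined viability of HT-1080-NT cells. Activity was normalized to DMSO wells and cell-free media wells; concentration-response curves were fitted and assigned curve classes.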
TGFb inhibitor: inhibitors of TGF-b signaling. actives 1.2% (n = 410,000). Potency, µM (doses to about 46.1 µM), for inactives: at the highest dose activity, negative = inhibition, hits mostly inhibitors. HepG2 CAGA-GFP TGF-b/SMAD3 reporter, GFP fluorescence, 18 h; TGF-beta stimulated, 500 pg/mL final. AID 588855; further: on the % scale 0 is the no-effect control and ±100 the full control effect; nearly all actives have a fitted effect of over 65% in size
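Per well, imaged GFP fluorescence of HEPG2 CAGA-GFP cells gives the signal; cells get compound, then TGF-beta (500 pg/mL final), 18 h at 37 degrees C; %Activity versus -TGF-beta and +DMSO controls.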
* marks the source's active call; other numbers are inactive results; ? = inconclusive; / = no result given. Only some compounds are listed: those with a hit (about 17% of all), similar ones and a draw of the others. The call rests on the fitted dose curve; in most records, active means well fitted curve in the direction sought with a large enough effect; inconclusive means small, poorly fitted or top-dose-only effect, or another doubt; inactive means no such curve, though single readings can be large; an effect the other way counts as inactive or inconclusive. Potency means the concentration at half of the fitted maximal effect.

SMILES	DT40 TDP1 CPT	HT1080 IDH1KD tx	DT40 TDP1 no CPT	HepG2 tox	HT1080NT lethal	TGFb inhibitor
C=CCn1c(COc2ccccc2OC)nc2ccccc21	?	14%	?	-26%	11%	-29%
CC(NCC(=O)Nc1ccccc1C(=O)NC1CC1)c1ccc(S(C)(=O)=O)cc1 (stereo unspecified)	1%	0%	-22%	-8%	7%	1%
O=C(N/N=C\C=C\c1ccc([N+](=O)[O-])o1)c1cccs1	4.1µM*	13µM*	3.3µM*	-135%	?	?
COc1ccc(-c2cc(C(=O)NCc3ccco3)c3ccccc3n2)cc1OC	?	-6%	18µM*	0.5µM*	-8%	17%
CN(CC(=O)Nc1ccccc1C(F)(F)F)C(=O)c1ccccc1Sc1ccccc1C#N	2%	-1%	?	-20%	-3%	-11%
O=C(NC(c1ccccc1)c1cnccn1)C1CCN(CCOc2ccc(Cl)cc2Cl)CC1 (stereo unspecified)	16µM*	?	18µM*	-96%	16µM*	?
COc1ccc(CCNc2oc(COc3ccccc3F)nc2C#N)cc1OC	?	?	26µM*	-23%	-8%	0%
C=C(c1ccc2ccccc2n1)c1cccs1	11µM*	/	14µM*	-2%	/	-2%
COc1nc(C#N)nc(N2CCCCC2)n1	?	/	20µM*	-26%	/	-23%
COc1ccc(-c2[nH]ncc2-c2cnn(-c3ccccc3)c2)c(O)c1	-10%	4%	-24%	-46%	4%	?
CCOC(=O)c1cc(NC(=O)/C=C\C(=O)O)ccc1Cl	-11%	16%	-1%	-1%	0%	-19%
COc1ccc(C(=O)C(C)OC(=O)COc2ccccc2)cc1 (stereo unspecified)	12%	6%	3%	-1%	4%	0%
Cc1nn(-c2ccccn2)c2c1C(=O)CC(C)(C)C2Br (stereo unspecified)	16µM*	?	?	-1%	?	-12%
CCS(=O)(=O)NCCc1sc2nc(-c3ccc(OC)cc3)nn2c1C	?	/	21µM*	-65%	/	?
CCCC1(CCC)NC(=O)N(CC(=O)N2CCc3ccccc32)C1=O	-1%	-4%	1%	-33%	0%	0%
COCCCNC(=O)C[C@@H]1C[C@@]2(C(=O)OC)CC(C)(C)CC=C2N(Cc2cccc3ccccc23)C1=O	?	-14%	?	/	-11%	/
C[C@@H]1CC=C[C@H]2[C@H]1C(=O)N(Cc1ccccc1)[C@H]2c1cccc([N+](=O)[O-])c1	21µM*	-15%	23µM*	2%	-12%	-26%
Cc1cc(C)c(NS(=O)(=O)c2ccccc2)c(C)n1	0%	-1%	-27%	-12%	11%	-7%
Cc1ccc(CNS(=O)(=O)c2cc(C(=O)Nc3cccc(C(F)(F)F)c3)ccc2F)cc1	?	/	?	-75%	/	?
COc1ccc(CN(C)CC(=O)Nc2cccc(S(=O)(=O)N3CCCC3)c2)cc1F	?	-1%	18µM*	-16%	-1%	-12%
Cc1ccccc1NC(=O)CSc1nc2nccnc2c(=O)n1CCc1c[nH]c2ccccc12	23µM*	/	12µM*	-13%	/	?
COc1ccc(/C=C/C(=O)Oc2cccc(/C=N/NC(=O)COc3c(C)cccc3C)c2)cc1	21µM*	-21%	15µM*	-35%	-20%	-1%
Oc1ccc(O)c(Cc2nc3ccccc3s2)c1	?	16µM*	?	-11%	?	?
Cc1csc(NC(=O)CCc2c(C)nc3cc(-c4ccc(Cl)cc4)nn3c2C)n1	18µM*	10%	13µM*	-23%	17%	?
COCCn1c(N)c(N(Cc2ccccc2)C(=O)C(C)Oc2ccc(Br)cc2)c(=O)[nH]c1=O (stereo unspecified)	-1%	6%	?	5%	3%	2%
SMILES	DT40 TDP1 CPT	HT1080 IDH1KD tx	DT40 TDP1 no CPT	HepG2 tox	HT1080NT lethal	TGFb inhibitor
CCCS(=O)(=O)NC(=O)C1(C)CCN(C(=O)C2(c3ccc(Cl)cc3)CCCC2)C1 (stereo unspecified)	-22%	5%	-6%	-4%	19%	10%
CSc1nc(N(CCO)CCO)c2sc3nc(-c4ccco4)c4c(c3c2n1)CCC4	16µM*	-24%	12µM*	-23%	?	?
CC(=O)ON(C(C)=O)c1ccc(/C=C2\C=Cc3ccccc32)cc1	?	/	?	-30%	/	-20%
COc1ccc(CN(Cc2cc3ccc(C)cc3[nH]c2=O)Cc2nnnn2C2CCCC2)cc1	?	-25%	18µM*	-4%	1%	-14%
Cc1ccc(-c2nnc(Nc3ccc(C(N)=O)cc3)c3ccccc23)cc1S(=O)(=O)N1CCCCC1	?	/	?	-14%	/	-7%
CCC(=O)Nc1cccc(-c2nc3ccccc3o2)c1	-14%	-10%	-13%	-45%	-1%	-4%
CC(C(=O)Nc1ccc2c(c1)OCCO2)N(C)CC(=O)Nc1ccccc1Br (stereo unspecified)	-6%	9%	-10%	-25%	5%	?
CC(=O)Nc1ccc(-c2ccnc3c2CC(C(=O)NCc2ccco2)O3)cc1 (stereo unspecified)	0.18µM*	?	0.0065µM*	-18%	?	-16%
CN1CCC(CN2c3ccccc3Sc3ccccc32)C1 (stereo unspecified)	19µM*	/	12µM*	/	/	/
COc1ccc(NS(=O)(=O)c2cc(NC(=O)COc3ccc(OC)cc3)ccc2N2CCOCC2)cc1	?	1%	-27%	-6%	4%	7%
COCCNC(=O)c1c(C)oc2nc(C)nc(N3CCOCC3)c12	0%	/	9%	0%	/	-19%
O=C1c2ccccc2C(=O)N1CCc1c(-c2ccccc2)[nH]c2ccccc12	?	?	15µM*	-9%	-28%	?
